Each structure is given as a SMILES string. Values joined by “and” are separate entries in the source; they are usually repeats but may differ in a detail not shown here. Identical values can stand only once. The whole screen tested about 370,000 compounds, of which about 660 (0.18%) were called active. Many of the other results were omitted from the sample, so actives are more common in it than they were. A number with no mark means an inactive call. No stated cut-off is given here; in the data, active means inhibition above about 11%; inactive means the rest.

What is called inhibition is the drop in the measured response relative to a control, in per cent.

The target in the experiment is 1-phosphatidylinositol 4,5-bisphosphate phosphodiesterase beta-3 (Homo sapiens) (UniProt Q01970). The experiment in a line: human PLC-beta3 inhibitors, primary screen, biochemical, fluorescence (AID 720704).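 Further: 0% = median of compound wells on plate and 100% = full blocker control.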 To be noted: Purified PLC-beta3, fluorogenic substrate, at 12.2 µM, stronger effect = higher value.
Chain of 1-phosphatidylinositol 4,5-bisphosphate phosphodiesterase beta-3 (Homo sapiens) (Q01970 whole entry, looked up): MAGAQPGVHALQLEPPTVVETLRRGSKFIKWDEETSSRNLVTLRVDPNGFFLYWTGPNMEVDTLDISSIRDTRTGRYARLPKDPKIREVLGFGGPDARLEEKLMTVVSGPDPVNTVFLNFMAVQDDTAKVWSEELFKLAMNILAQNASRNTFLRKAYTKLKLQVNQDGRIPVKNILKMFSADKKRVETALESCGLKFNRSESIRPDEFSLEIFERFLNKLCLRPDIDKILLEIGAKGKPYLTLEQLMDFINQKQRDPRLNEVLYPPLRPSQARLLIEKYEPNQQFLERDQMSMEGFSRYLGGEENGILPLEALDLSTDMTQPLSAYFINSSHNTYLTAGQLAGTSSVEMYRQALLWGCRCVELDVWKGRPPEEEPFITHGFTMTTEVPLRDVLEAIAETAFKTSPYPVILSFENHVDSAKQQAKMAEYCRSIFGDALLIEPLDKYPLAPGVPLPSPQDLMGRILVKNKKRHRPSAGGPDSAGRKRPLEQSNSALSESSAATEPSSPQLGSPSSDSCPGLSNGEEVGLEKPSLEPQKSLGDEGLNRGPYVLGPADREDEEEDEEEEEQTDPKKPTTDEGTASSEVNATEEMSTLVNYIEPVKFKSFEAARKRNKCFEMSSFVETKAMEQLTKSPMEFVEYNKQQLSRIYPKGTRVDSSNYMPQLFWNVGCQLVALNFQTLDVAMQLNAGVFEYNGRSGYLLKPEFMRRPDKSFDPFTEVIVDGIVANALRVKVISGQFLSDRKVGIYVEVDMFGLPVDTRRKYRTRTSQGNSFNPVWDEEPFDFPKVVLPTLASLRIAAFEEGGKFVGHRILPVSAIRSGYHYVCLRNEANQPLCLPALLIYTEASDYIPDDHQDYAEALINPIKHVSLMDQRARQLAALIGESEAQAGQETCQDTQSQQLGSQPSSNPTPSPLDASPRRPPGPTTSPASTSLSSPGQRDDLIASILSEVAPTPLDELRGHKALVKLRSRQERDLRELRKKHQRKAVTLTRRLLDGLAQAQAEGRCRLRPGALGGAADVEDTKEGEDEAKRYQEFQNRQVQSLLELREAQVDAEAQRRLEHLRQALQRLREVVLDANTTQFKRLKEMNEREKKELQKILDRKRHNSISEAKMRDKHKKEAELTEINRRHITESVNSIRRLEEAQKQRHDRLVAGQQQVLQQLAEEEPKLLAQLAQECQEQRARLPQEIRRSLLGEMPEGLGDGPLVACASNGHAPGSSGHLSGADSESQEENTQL
Take `Cc1nnc(SCc2nc3ccccc3nc2C)s1`: the inhibition was 2.42%.
For the compound `CCC(C(=O)NCCC(C)C)N(Cc1ccccc1Cl)C(=O)c1snc(C(N)=O)c1N` (stereo not drawn), the inhibition was -123%.
The result for `CCOc1ccc(S(=O)(=O)Nc2ccncc2)c(C)c1C` reads 1.51%.
Regarding `CN(C(=O)c1cccc(NC(=O)Cc2cccc([N+](=O)[O-])c2)c1)C1CCCCC1`, the inhibition was 11.2% (active).
As to `COC(=O)c1ccccc1-n1cc(COC(=O)NCCc2ccccc2)nn1`, the inhibition was -1.19%.
The figure for `Cc1cc(C)c2nc(SCC(=O)N(C)C3CCS(=O)(=O)C3)cc(C)c2c1` (stereo not drawn) is 2.26%; for `CO/N=C(/CS(=O)(=O)c1ccc(Br)cc1)c1ccc(OC)cc1` it is 0.43%.
As to `CCCC/S(C)=N/S(=O)(=O)c1ccc(C)cc1` (stereo not drawn), the inhibition was 3.14%.
The figure for `COC(=O)c1ccc(COC(=O)c2cnccn2)cc1` is 4.2%; for `O=C(Nc1cccc2ccccc12)c1[nH]c(-c2ccccc2)c2c1C(=O)N(C1CC1)C2=O` it is -1.92%.
The figure for `COc1ccc(C)cc1NC(=O)CSc1nnc(CC(=O)Nc2ccccc2F)n1C` is -4.5%; for `Cc1ccc(C(=O)OCC(=O)Nc2ccc(Cl)cn2)cc1S(=O)(=O)N1CCOCC1` it is -6.74%.
The result for `CCOc1ccc(C(=O)NCCCN2CCCC2=O)cc1` reads 2.32%; that for `C=CCSc1nc2c(c(=O)[nH]1)C(C(C)C)C(C#N)=C(N)O2` (stereo not drawn), -5.98%.
As for `CCc1cc(C(=O)c2ccc(OC)cc2)c(NC(=O)CN2CCN(C)CC2)s1`, the inhibition is -17.3%.
Take `O=C(C1CCCO1)N1CCN(C(=S)NC2CC2)CC1` (stereo not drawn): the inhibition is -1.16%.
Regarding `O=C(c1ccc2c(c1)OCO2)N1CCNc2ccccc2C1`, the inhibition was 12.9% (active).
On to `Cc1ccc(C)c(NC(=O)c2ccc(OC(=O)c3ccco3)cc2)c1`, for which the inhibition was -2.18%.
The result for `O=C(CNC(=O)c1ccccc1)OC(C(=O)Nc1cc([N+](=O)[O-])ccc1F)c1ccccc1` (stereo not drawn) reads -0.41%; that for `O=C(c1cc2sccc2n1Cc1ccc(F)cc1)N1CCc2ccccc21`, -17.1%.
The figure for `O=C(C1CCCO1)N1CCN(C(=S)Nc2cccc(Cl)c2)CC1` (stereo not drawn) is 12.1% (active).
The result for `CN1C(CC(=O)Nc2ccc(Br)cc2)c2ccccc2CC1(C)C` (stereo not drawn) reads -1.47%; that for `CCc1c(Nc2ccccc2Cl)nc(N)[nH]c1=O`, 1.61%.
Turning to `COc1cc(OC)c(C(=O)N2CCCC2)cc1OC`, the inhibition was -8.68%.
In the case of `CCn1c(/C=C/Nc2ccccc2)[n+](CC)c2ccc(C(=O)OCC(F)(F)F)cc21`, the inhibition was 13.1% (active).
As to `Cc1c(C(=O)N2CC(C)OC(C)C2)sc2nc(-c3ccccc3)cn12` (stereo not drawn), the inhibition is -2.9%.
For the compound `O=C(COc1ccc(Cl)cc1)N1CCN(c2cccc(C(F)(F)F)c2)CC1`, the inhibition is 13.8% (active).
Turning to `O=C(NC1CC1)C1CCCN(C(=O)NC2CCCCC2)C1` (stereo not drawn), the inhibition is -7.45%.
As to `COCCCn1cc(CN2CC(N(C)C)CS2(=O)=O)nn1` (stereo not drawn), the inhibition was -1.16%.
The figure for `CC(C)C(=O)N1CCN(CCN=CC2=C(O)CC(c3ccco3)CC2=O)CC1` (stereo not drawn) is -7.32% and -15%.
`O=C(NCc1ccccc1)c1onc(CSc2nc3ccccc3[nH]2)c1C(=O)NCc1ccccc1`: the inhibition was 8.62%.
For the compound `CCSc1sc(CC)cc1C=O`, the inhibition is -0.46%.
Take `Cc1cc(NC(=O)[C@H](C)NC(=O)c2ccco2)ccc1Br`: the inhibition was -1.12%.
For the compound `CC1=C(C)C(=O)OC(C(C)C2CCC3C4CC=C5CC(OC6OC(COC7OC(CO)C(O)C(O)C7O)C(O)C(O)C6O)CC(O)C5(C)C4CCC23C)C1` (stereo not drawn), the inhibition is 4.96%.
The figure for `CC(=O)C12CC(C)=C(C)CC1CC1C3CCC4=CC(=O)CCC4(C)C3CCC12C` (stereo not drawn) is 16.1% (active).
The result for `CCOC(=O)/C=C/CN(C(=O)OC(C)(C)C)S(=O)(=O)N1CC=CC1` reads 5.79%; that for `Cc1cccc([C@H]2[C@@H]3C=CC[C@@H](C)[C@@H]3C(=O)N2Cc2ccccc2)c1`, -3.88%.
The result for `Cc1nc(Nc2ccccc2C)c2cnn(C)c2n1` reads 13.1% (active); that for `CC(C)(C)OC(=O)Nc1ccc([C@@H](NC(=O)OC(C)(C)C)C(=O)OC(C)(C)C)cc1`, 6.19%.
As for `CCCC1CCC(=NNC(=S)NCCc2ccccc2)CC1` (stereo not drawn), the inhibition was -1.2%.
Take `CC(=O)O[C@]1(C(C)=O)CC[C@H]2[C@@H]3C=C(C)C4=CC(=O)CC[C@]4(C)[C@H]3CC[C@@]21C`: the inhibition was -0.43%.
Consider `Nc1ccn(CC(=O)N2CCN(c3ccccn3)CC2)c(=O)n1`, for which the inhibition was -1.87%.
The result for `COc1ccccc1CCNC(=O)C1CCN(c2nc(C)cc(C)n2)CC1` reads 1.47%; that for `COc1ccc([N+](=O)[O-])cc1N(CC(O)Cn1nnc2ccccc21)S(=O)(=O)c1ccc(C)cc1` (stereo not drawn), 11.5% (active).
The figure for `C=CCn1c(=O)n(C)c2c(=O)n(C)c(=O)n(C)c21` is 0.17%; for `O=C(NC1CCCC1)C1CC(=O)N(c2ccc(F)cc2)C1` (stereo not drawn) it is 1.14%.
As to `CCOc1ccccc1NC(=O)c1cccnc1`, the inhibition is 12.6% (active).
The result for `Cc1ccc(NC(=O)c2nc[nH]c2C(=O)N2CCCCC2)c(C(=O)c2ccccc2)c1` reads -2.21%; that for `O=C(NC1CCCCN(Cc2ccc(Cl)cc2)C1=O)c1ccc(Br)cc1` (stereo not drawn), -4.01%.
As for `O=C(CSc1nc2ccccc2o1)N1c2ccccc2Sc2ccc(Cl)cc21`, the inhibition was -0.49%.
The result for `CCCc1nc2ccccc2n1C(C)C(=O)NC(C)(C)C` (stereo not drawn) reads 1.17%; that for `O=S(=O)(c1ccc(F)cc1)N1CCN=C1SCc1cccc(F)c1`, -7.5%.
The result for `COc1ccc(NC(=O)C[C@H]2C(=O)N(CCc3ccccc3)C[C@@H]2C)cc1` reads 4.39%.
The result for `CCC1CCCCN1C(=O)CSc1nc(C)cc(C)n1` (stereo not drawn) reads 19.7% (active); that for `CCN(CC(=O)Nc1ccc2c(c1)OCCO2)Cc1cc(=O)oc2cc(C)c(C)cc12`, -6.71%.
`CCOc1ccc2nc(Cl)c(C3CC(c4ccccc4)=NN3C(=O)c3cccs3)cc2c1` (stereo not drawn): the inhibition was -0.32%.
The figure for `Cc1cccc(C(=O)NCCCN2CCCC2=O)c1` is 11.5% (active); for `COc1ccc([N+](=O)[O-])cc1N(CC(O)CN(CC(C)C)CC(C)C)S(=O)(=O)c1ccc(C)cc1` (stereo not drawn) it is -4.79%.

Source of the values: PubChem BioAssay AID720704 (The Scripps Research Institute Molecular Screening Center, 2013).
